# From PubChem BioAssay (NCATS)
# Where “and” joins values, the source holds several entries; their conditions need not be identical. Equal values may be shown once. Unmarked numbers belong to inactive results. Results filed as inconclusive are left out. Entries that show only a call come without a potency. Calls of active or inactive are those of the source. Unless noted, calls follow the shape of the dose curve; as a rule, active = well fitted curve in the direction sought with a large enough effect; inconclusive = small, poorly fitted or top-dose-only effect, or another doubt; inactive = no such curve, though single readings can be large; an effect the other way counts as inactive or inconclusive.
# Columns and labels:
# [1] = Cell Viability - Mesenchymal (AID 546);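 also: cells exposed to compound for 40 hours before reading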
# Procedure, shortened: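 CellTiter-Glo luminescence (intracellular ATP, 20 min room temperature) after 40 hr compound exposure at 37 °C of 1000 glomerulus-derived human kidney mesenchymal cells/well; AC50 values obtained by fitting qHTS concentration-response data to the Hill equation.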
# [2] = Cellular Toxicity (caspase-3) SHSY5Y (AID 657)
# Procedure, shortened: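 SH-SY5Y human neuroblastoma cells, 1500/well, exposed to compound for 16 hours at 37 °C in complete medium. Caspase-3/7 activity read by Caspase-Glo luminescence after 1 hr at room temperature, normalized to DMSO and 10 uM staurosporine; AC50 from Hill fit.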
# [3] = Cellular Toxicity (caspase-3) BJ (AID 658)
# Procedure, shortened: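 Caspase-Glo 3/7 luminescence, read 1 hr after reagent at room temperature, in normal BJ fibroblasts exposed 16 hours at 37 °C. AC50 values from Hill-equation concentration-response, scaled between DMSO basal and 10 uM staurosporine as 100%.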
# [4] = Cellular Toxicity (caspase-3) MRC-5 (AID 659)
# Procedure, shortened: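 Luminescent Caspase-Glo 3/7 read-out (1 h, room temperature) after a 16 h, 37 °C compound exposure of MRC-5 lung fibroblasts at 1500 cells/well. Concentration-response AC50 from Hill equation; 0% DMSO, 100% 10 uM staurosporine.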
# [5] = Cellular Toxicity (caspase-3) Mesangial (AID 660);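 also: cells exposed to compound for 16 h before the caspase read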
# Procedure, shortened: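 Seed cells derived from normal human renal glomeruli, incubate 5 h, add compounds across concentrations and incubate 16 h at 37 °C. Caspase 3/7 activation is then quantified by luciferase light, with AC50 derived by Hill modeling.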
# [6] = Cellular Toxicity (caspase-3) SK-N-SH (AID 661)
# Procedure, shortened: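 Cells were seeded and incubated 5 hr at 37 °C, dosed with compound over a concentration range for 16 hr, then given Caspase-Glo 3/7 reagent for 1 hr at room temperature before luminescence reading.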
# [7] = Cellular Toxicity (caspase-3) Hek293 (AID 664); settings: HEK293 caspase-3 activation, DMSO = 0%, 100 µM tamoxifen = 100%; at 92.2 µM (top of the series);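 also: cells exposed to compound for 16 h at 37 °C before readout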
# Procedure, shortened: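 qHTS, HEK293 (human embryonic kidney), 16 h cpd exposure in complete medium. Caspase-3/7 activation = luminescence increase; normalized to DMSO/100 uM tamoxifen; Hill-fit AC50.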
# [8] = Cellular Toxicity (caspase-3) N2a (AID 665);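 also: compound exposure lasted 16 h at 37 °C before readout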
# Procedure, shortened: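 Caspase-3/7 activation, measured as increased luminescence from aminoluciferin release, is quantified in mouse N2a cells exposed to compounds for 16 h. Values are normalized to DMSO and 10 uM staurosporine, with AC50 derived by Hill modelling.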
# [9] = Cell Viability - LYMP1-002 - Assay at 16 hr (AID 948)
# Procedure, shortened: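 LYMP1-002 human lymphoblastoid cells, 2500/well, were treated with compounds for 16 hr at 37 C in complete medium. Viability was read as intracellular ATP by CellTiter-Glo luminescence, and AC50 was derived from a Hill fit to concentration-response data.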
# [10] = MultiTox-Fluor Cytotoxicity Assay - LYMP1-003 - Dead Cells (AID 961); also: nearly all actives have a fitted effect of over 70% in size
# Procedure, shortened: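 Human lymphoblastoid LYMP1-003 cells (2500/well) were treated with compounds for 16 hr at 37 C in complete medium. Dead-cell protease release was read by bis-AAF-R110 fluorescence (Ex/Em 485/520). AC50 came from Hill fits, normalized to DMSO and 15 uM tetraoctylammonium bromide.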
# [11] = MultiTox-Fluor Cytotoxicity Assay - LYMP1-003 - Live Cells (AID 962);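 also: cytotoxic hits lower the live-cell protease signal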
# Procedure, shortened: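 Acute cytotoxicity is scored as a drop in live-cell protease activity in human lymphoblastoid LYMP1-003 cells after 16 hr compound exposure at 37 C. AC50 values come from Hill-equation modelling of concentration-response data.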
# [12] = Cell Viability - LYMP1-003 - Assay at 24 hr (AID 963)
# Procedure, shortened: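 Cytotoxicity is scored as a concentration-dependent fall in ATP-linked luciferase signal in human lymphoblastoid LYMP1-003 cells treated 24 hr at 37 C in complete culture medium.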
# [13] = Cell Viability - LYMP2-013 (AID 970);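 also: cells exposed to compound for 24 h at 37 °C; nearly all actives have a fitted effect of over 55% in size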; also: potency is read from the fitted curve at half-maximal effect
# Procedure, shortened: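 Cytotoxicity is scored as a concentration-dependent drop in intracellular ATP in human lymphoblastoid cells after 24 hr compound exposure at 37 C. ATP is quantified by luciferase luminescence, and AC50 values come from Hill-equation modeling.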
# [14] = Cell Viability - LYMP2-007 (AID 979);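 also: cells exposed to compound for 24 h before reading; nearly all actives have a fitted effect of over 60% in size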; also: potency is read from the fitted curve at half-maximal effect
# Procedure, shortened: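 Cells are seeded at 2500 per well and rested 5 hr. Compounds are then added over a concentration series for 24 hr at 37 C. CellTiter-Glo is added for 30 min at room temperature before luminescence reading.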
# [15] = Cell Viability - LYMP2-008 (AID 980); also: nearly all actives have a fitted effect of over 60% in size; also: potency is read from the fitted curve at half-maximal effect
# Procedure, shortened: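 Cells seeded at 2500/well and rested 5 hr at 37 C; compounds added over a concentration range and incubated 24 hr at 37 C; CellTiter-Glo added, 30 min at room temperature; luminescence read and AC50 fitted with Hill model.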
# [16] = Cell Viability - LYMP2-014 (AID 983);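 also: cells exposed to compound for 24 h at 37 °C; nearly all actives have a fitted effect of over 50% in size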; also: potency is read from the fitted curve at half-maximal effect
# Procedure, shortened: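 Cells are plated at 2500/well and left 5 hr at 37 C. Compounds are added across a concentration range and incubated 24 hr at 37 C in complete medium. CellTiter-Glo is added, and luminescence is read after 30 min at room temperature.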
# [17] = qHTS Assay for Identification of Small Molecule Inducers of Hypoxia Response (AID 2120; active = well fitted curve in the direction sought with a large enough effect in the signal ratio, with a control signal flat, not every such curve was filed as active; the % refers to the signal ratio)
# Procedure, shortened: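 Cell-based qHTS for reporter induction: hypoxia response element controlled beta-lactamase in ME-180 cells. Compounds incubated 17 h at 37 degrees C; activity from blue/green (460/530 nm) ratio, inducers ranked by AC50.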
# [18] = biological target: Peroxisome proliferator-activated receptor alpha (Homo sapiens) (UniProt Q07869); assay: qHTS assay for small molecule agonists of the peroxisome proliferator-activated receptor alpha (PPARalpha) signaling pathway (AID 651778); settings: PathHunter PPARalpha complementation, chemiluminescence, 6 h; active compounds read high
# Procedure, shortened: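 Chemiluminescence from complemented enzyme reported PPARalpha activation in cells after 6 hr of compound treatment at 37 C. The detection reagent was incubated for 60 min at room temperature, and compounds were scored as agonists.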
# [19] = qHTS assay for small molecule agonists of the antioxidant response element (ARE) signaling pathway measured by Nrf2-dependant transcriptional activity - cell viability counter screen (AID 720653; active = well fitted curve in the direction sought with a large enough effect in the repeat runs; an effect the other way counts as inactive or inconclusive); settings: ARE-bla HepG2 viability, CellTiter-Glo ATP luminescence, 16 h; active compounds read low
# Procedure, shortened: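 Cytotoxicity counter screen: intracellular ATP quantified by CellTiter-Glo luminescence in the same ARE-bla HepG2 plates, after 16 h compound exposure and a 2 h beta-lactamase substrate step.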
# [20] = qHTS assay for cell viability of the p53RE-bla HCT-116 cell line (AID 743292); also: nearly all actives have a fitted effect of over 55% in size
# Procedure, shortened: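 Luminescent ATP quantitation (CellTiter-Glo) served as the viability read-out; reagent was added after 16 h compound exposure at 37 C and read after 30 min at room temperature. Cells: p53RE-bla HCT-116, 4,000 per well.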
# Chain of Peroxisome proliferator-activated receptor alpha (Homo sapiens) (Q07869 whole entry, looked up): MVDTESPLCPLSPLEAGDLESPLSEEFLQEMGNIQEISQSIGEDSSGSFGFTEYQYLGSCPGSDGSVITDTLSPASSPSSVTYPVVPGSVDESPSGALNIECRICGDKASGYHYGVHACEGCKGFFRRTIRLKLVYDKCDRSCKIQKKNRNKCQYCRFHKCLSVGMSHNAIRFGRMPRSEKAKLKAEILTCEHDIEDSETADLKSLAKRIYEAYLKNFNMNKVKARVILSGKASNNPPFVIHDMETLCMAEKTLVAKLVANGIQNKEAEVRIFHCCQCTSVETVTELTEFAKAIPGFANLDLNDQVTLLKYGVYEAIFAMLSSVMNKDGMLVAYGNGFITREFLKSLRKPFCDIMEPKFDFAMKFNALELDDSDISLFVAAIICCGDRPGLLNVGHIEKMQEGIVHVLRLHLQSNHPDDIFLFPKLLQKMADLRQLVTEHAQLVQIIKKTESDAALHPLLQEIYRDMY
SMILES,Potency [1],outcome [2],outcome [3],outcome [4],outcome [5],Potency [6],caspase-3 activation [7],outcome [8],outcome [9],Potency [10],outcome [11],outcome [12],Potency [13],Potency [14],Potency [15],Potency [16],Potency [17],max response [18],max response [19],Potency [20]
CC(C)(C)c1ccccc1O,inactive,inactive,inactive,inactive,inactive,inactive,-1.2%,inactive,inactive,inactive,inactive,inactive,inactive,inactive,inactive,inactive,inactive,-7.23% and -1.41%,-8.15% and -10.7%,inactive
CC(C)(Cl)[N+](=O)[O-],inactive,inactive,inactive,inactive,inactive,inactive,-0.194%,inactive,inactive,inactive,inactive,inactive,inactive,inactive,inactive,inactive,inactive,-3.23%,-1.78%,inactive
COc1ccccc1N,inactive,inactive,inactive,inactive,inactive,inactive,1.4%,inactive,inactive,inactive,inactive,inactive,inactive,inactive,inactive,inactive,inactive,-0.908%,6.75%,inactive
Oc1cccc(Cl)c1Cl,inactive,inactive,inactive,inactive,inactive,inactive,0.0996%,inactive,inactive,inactive,inactive,inactive,inactive,inactive,inactive,inactive,inactive,-2.6%,0.417%,inactive
CCN(N=O)C(N)=O,inactive,inactive,inactive,inactive,inactive,inactive,0.506%,inactive,inactive,inactive,inactive,inactive,inactive,inactive,inactive,inactive,inactive,1.39%,1.02%,inactive
COP(=S)(OC)SCn1nnc2ccccc2c1=O,inactive,inactive,inactive,inactive,inactive,inactive,0.18%,inactive,inactive,,inactive,inactive,inactive,inactive,inactive,inactive,inactive,-5.24% and -2.4%,-8.53% and -8.77%,inactive
Cc1cc(C)cc(OP(=O)(Oc2cc(C)cc(C)c2)Oc2cc(C)cc(C)c2)c1,inactive,inactive,inactive,inactive,inactive,inactive,1.43%,inactive,inactive,,inactive,inactive,inactive,inactive,inactive,inactive,inactive,-0.353%,-9.8%,inactive
CC(C)(COCC1CO1)COCC1CO1 (centres undefined),inactive,inactive,inactive,inactive,inactive,inactive,0.0543%,inactive,inactive,inactive,inactive,inactive,inactive,inactive,inactive,inactive,inactive,-0.497%,1.11%,inactive
CCOS(C)(=O)=O,inactive,inactive,inactive,inactive,inactive,inactive,-3.11%,inactive,inactive,inactive,inactive,inactive,inactive,inactive,inactive,inactive,inactive,0.417%,-5.61%,inactive
O=S(=O)(O)F,inactive,inactive,inactive,inactive,inactive,inactive,4.29%,inactive,inactive,inactive,inactive,inactive,inactive,inactive,inactive,inactive,inactive,-0.405%,-6.55%,inactive
Oc1cc(Cl)cc(Cl)c1,inactive,inactive,inactive,inactive,inactive,inactive,-1.48%,inactive,inactive,inactive,inactive,inactive,inactive,inactive,inactive,inactive,inactive,5.88%,-11.3%,inactive
BrC(Br)Br,inactive,inactive,inactive,inactive,inactive,inactive,-0.311%,inactive,inactive,inactive,inactive,inactive,inactive,inactive,inactive,inactive,inactive,-7%,-14.5%,inactive
C[N+](=O)[O-],inactive,inactive,inactive,inactive,inactive,inactive,-0.684%,inactive,inactive,inactive,inactive,inactive,inactive,inactive,inactive,inactive,inactive,-2.13%,-1.82%,inactive
C=C(Cl)CSC(=S)N(CC)CC,inactive,inactive,inactive,inactive,inactive,inactive,0.963%,inactive,inactive,inactive,inactive,inactive,inactive,inactive,,,inactive,11.5%,-13%,inactive
COC(=O)Nc1nc2ccccc2[nH]1,inactive,inactive,inactive,inactive,inactive,inactive,-4.59%,inactive,inactive,inactive,inactive,inactive,inactive,inactive,,inactive,inactive,-5.67% and 0.607%,0.0482% and -1.74%,inactive
N#CC(Cl)(Cl)Cl,inactive,inactive,inactive,inactive,inactive,inactive,1.68%,inactive,inactive,inactive,inactive,inactive,inactive,inactive,inactive,inactive,inactive,9.56%,1.54%,inactive
c1ccc(NNc2ccccc2)cc1,inactive,inactive,inactive,inactive,inactive,inactive,-0.473%,inactive,inactive,inactive,inactive,inactive,inactive,inactive,inactive,inactive,inactive,-1.84% and -2.39%,0.997% and 18.6%,inactive
Nc1ccc([N+](=O)[O-])cc1N,inactive,inactive,inactive,inactive,inactive,inactive,0.611%,inactive,inactive,inactive,inactive,inactive,inactive,inactive,inactive,inactive,inactive,-9.77% and -2.05%,0.262% and -5.88%,inactive
CN(C)C(=O)Nc1ccc(Cl)cc1,inactive,inactive,inactive,inactive,inactive,inactive,2.1%,inactive,inactive,inactive,inactive,inactive,inactive,inactive,inactive,inactive,inactive,-3.6% and -1.79%,-16.9% and 1.13%,inactive
O=[N+]([O-])c1cc(Cl)c(Cl)c(Cl)c1,inactive,inactive,inactive,inactive,inactive,inactive,2.74%,inactive,inactive,inactive,inactive,inactive,inactive,inactive,inactive,inactive,inactive,-4.23%,-3.56%,inactive
O=[N+]([O-])c1ccccc1O,inactive,inactive,inactive,inactive,inactive,inactive,-0.522%,inactive,inactive,inactive,inactive,inactive,inactive,inactive,inactive,inactive,inactive,-0.691%,5.01%,inactive
COC(C)(C)C,inactive,inactive,inactive,inactive,inactive,inactive,0.0289%,inactive,inactive,inactive,inactive,inactive,inactive,inactive,inactive,inactive,inactive,-1.3%,4.13%,inactive
O=Cc1ccc(Cl)cc1Cl,inactive,inactive,inactive,inactive,inactive,inactive,-1.13%,inactive,inactive,inactive,inactive,inactive,inactive,inactive,inactive,inactive,inactive,-4.79%,1.04%,inactive
Oc1cccc(Cl)c1,inactive,inactive,inactive,inactive,inactive,inactive,-0.037%,inactive,inactive,inactive,inactive,inactive,inactive,inactive,inactive,inactive,inactive,16.7%,-6.82%,inactive
O=C(O)C(Br)CBr (centres undefined),inactive,inactive,inactive,inactive,inactive,inactive,1.8%,inactive,inactive,inactive,inactive,inactive,inactive,,inactive,inactive,inactive,1.03%,0.981%,inactive
CN1CSC(=S)N(C)C1,inactive,inactive,inactive,inactive,,inactive,,inactive,,inactive,,,39.8 µM (active),31.6 µM (active),39.8 µM (active),15.8 µM (active),inactive,-4.77% and -6.32%,-1.99% and -0.305%,inactive
Nc1ccc(Cc2ccc(N)c(Cl)c2)cc1Cl,inactive,inactive,inactive,inactive,inactive,inactive,1.19%,inactive,inactive,inactive,inactive,inactive,inactive,inactive,inactive,inactive,inactive,2.66%,-8.13%,inactive
